Here are results for 6 compounds from PubChem BioAssay (EPA / NIEHS).

Several values for one entry are separate records, joined by “and”; a condition that tells them apart may be missing. Equal values may be shown once. Records with an inconclusive call do not appear. Some structures have more than one record in an assay (separate samples or runs), and their calls can disagree. Activity calls are given as the source filed them. How the source made its calls, unless noted: active means hit-call score of the fitted dose curve at least 0.9, where 1 is the maximum; inconclusive means response in the unintended direction; inactive means score below 0.9.

Broadly, the AC50 is the concentration at which the activity in the assay is half-maximal.

Assay [1] can be described thus: ATG_TGFb_CIS: Attagene CIS-FACTORIAL HepG2 Assay for human Transforming Growth Factor (TGF) (AID 2282967; active means hit-call score of the fitted dose curve at least 0.9, where 1 is the maximum; inactive means score below 0.9). Particulars: HepG2 Attagene CIS TGFb reporter, mRNA transcription; actives raise or lower the signal. In a few lines:
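Transcript-level reporter readout: HepG2 transfectants, 24 h exposure, RNA to cDNA, reporter-specific PCR, fluorescent primer extension, capillary sizing against ROX standards. Gain- or loss-of-signal relative to DMSO.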

The nature of assay [2]: ATG_VDRE_CIS: Attagene CIS-FACTORIAL HepG2 Assay for human Vitamin D Receptor Element (VDRE) (AID 2282968; active means hit-call score of the fitted dose curve at least 0.9, where 1 is the maximum; inactive means score below 0.9). The following applies: HepG2 VDRE cis-reporter transcription, actives raise or lower the signal. In a few lines:
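RT-PCR/CE readout of reporter mRNA; HepG2, transient transfection, 24 h dosing; DMSO baseline; bidirectional analysis.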

Assay [3] concerns the target Estrogen receptor (Homo sapiens) (UniProt P03372). In words: ATG_ERa_TRANS: Attagene TRANS-FACTORIAL HepG2 Assay for human Estrogen Receptor alpha (ERa) (AID 2282970). Particulars: HepG2 Attagene TRANS ERa GAL4 reporter, mRNA. In a few lines: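 After 24 h of compound treatment, RNA from HepG2 cells bearing transfected GAL4-UAS reporter constructs is converted to cDNA, amplified and fluorescently labelled. Capillary electrophoresis resolves the ERa-linked reporter; DMSO serves as negative control.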

The target in assay [4] is Steroid hormone receptor ERR1 (Homo sapiens) (UniProt P11474). In words: ATG_ERRa_TRANS: Attagene TRANS-FACTORIAL HepG2 Assay for human Estrogen-Related Receptor alpha (ERRa) (AID 2282971). The following applies: HepG2 Attagene TRANS reporter, ERRa transactivation. In a few lines: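 Transfected HepG2, 24 h dosing, ERRa-Gal4 chimera driving GAL4-UAS reporter. Readout: reporter mRNA via RT-PCR plus capillary electrophoresis (fluorescence). Positive direction vs DMSO control.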
Sequence of Steroid hormone receptor ERR1 (Homo sapiens) (P11474 whole entry, looked up, the tested form may be a part): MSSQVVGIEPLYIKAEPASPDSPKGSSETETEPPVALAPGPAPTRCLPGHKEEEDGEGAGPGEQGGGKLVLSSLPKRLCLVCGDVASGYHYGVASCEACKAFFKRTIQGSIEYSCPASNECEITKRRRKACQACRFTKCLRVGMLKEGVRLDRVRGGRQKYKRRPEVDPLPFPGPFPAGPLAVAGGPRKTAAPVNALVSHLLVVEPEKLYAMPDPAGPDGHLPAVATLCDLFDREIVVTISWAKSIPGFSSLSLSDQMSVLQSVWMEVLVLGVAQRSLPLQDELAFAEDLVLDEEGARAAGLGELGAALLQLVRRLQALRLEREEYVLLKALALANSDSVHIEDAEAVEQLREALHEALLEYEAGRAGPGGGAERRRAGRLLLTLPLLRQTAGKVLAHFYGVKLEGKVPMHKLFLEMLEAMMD

For assay [5], the target named is X-box-binding protein 1 (Homo sapiens) (UniProt P17861). Put plainly: ATG_Xbp1_CIS: Attagene CIS-FACTORIAL HepG2 Assay for human X-box Binding Protein 1 (XBP1) (AID 2282972; active means hit-call score of the fitted dose curve at least 0.9, where 1 is the maximum; inactive means score below 0.9). Particulars: HepG2 XBP1 cis-element reporter, Attagene multiplex; actives raise or lower the signal. In a few lines:
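Fluorescence-labelled cDNA fragments from reporter transcripts, separated by capillary electrophoresis, give the signal. Source: HepG2 cells transfected with promoter-driven reporter units, harvested 24 h post-dose. DMSO served as reference for bidirectional curve fitting.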

Assay [6] is described as follows: ATG_M_19_TRANS: Attagene TRANS-FACTORIAL HepG2 Assay for M19 Transcription Factor (Internal Marker) (AID 2282974). Particulars: HepG2 Attagene TRANS-FACTORIAL M19 internal marker reporter. In a few lines: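 Cells: human HepG2, transiently transfected with multiplexed reporter transcription units. Exposure: 24 h. Detection: RT-PCR of reporter mRNA with capillary electrophoresis. Analysis: gain-of-signal vs DMSO.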

Assay [7] is described as follows: ATG_GAL4_TRANS: Attagene TRANS-FACTORIAL HepG2 Assay for GAL4 (Internal Marker) (AID 2282976). Particulars: HepG2 Attagene TRANS GAL4 internal marker reporter. The method, boiled down:
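RT-PCR/capillary electrophoresis readout of reporter mRNA. HepG2, transient MRTU transfection (GAL4-UAS reporters), 24 h compound exposure. Background-control endpoint, positive direction vs DMSO baseline.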

For assay [8], the target named is Estrogen-related receptor gamma (Homo sapiens) (UniProt P62508). In words: ATG_ERRg_TRANS: Attagene TRANS-FACTORIAL HepG2 Assay for human Estrogen-Related Receptor gamma (ERRg) (AID 2282977).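 Further: hits increase reporter signal over DMSO so potencies reflect activators.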 Particulars: HepG2 Attagene TRANS reporter, ERRg transactivation. In a few lines:
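Transfect HepG2 with multiple GAL4-UAS reporter transcription units; dose chemicals 24 h; isolate RNA, reverse-transcribe with oligo(dT), PCR-amplify, label with 6-FAM, digest with HpaI; size fragments by capillary electrophoresis. DMSO serves as negative control.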

The target of assay [9] is Glucocorticoid receptor (Homo sapiens) (UniProt P04150). In words: ATG_GR_TRANS: Attagene TRANS-FACTORIAL HepG2 Assay for human Glucocorticoid Receptor (GR) (AID 2282978).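 Further: activators score as hits since higher reporter transcript over DMSO is fitted.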 Particulars: HepG2 Attagene TRANS GR reporter, mRNA transcription. The method, boiled down:
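In this trans-factorial format, exogenous NR-GAL4 chimeric proteins in transfected HepG2 cells regulate GAL4-UAS reporter transcription. After 24 h treatment, reporter mRNA induction relative to DMSO is read by RT-PCR and capillary electrophoresis.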

The target in assay [10] is Bile acid receptor (Homo sapiens) (UniProt Q96RI1). Put plainly: ATG_FXR_TRANS: Attagene TRANS-FACTORIAL HepG2 Assay for Farnesoid X Receptor (FXR) (AID 2282979).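 Further: hits raise reporter mRNA above DMSO so AC50 marks FXR activation.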 Particulars: HepG2 Attagene TRANS FXR-GAL4 reporter transcription. In a few lines: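 Read-out: fluorescent reporter transcripts quantified by capillary electrophoresis after RT-PCR of total RNA. Source cells were HepG2 transiently carrying chimeric NR-GAL4 plus GAL4-UAS reporter units, dosed 24 h. Activity fitted upward relative to DMSO baseline.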
Sequence of Bile acid receptor (Homo sapiens) (Q96RI1 whole entry, looked up, the tested form may be a part): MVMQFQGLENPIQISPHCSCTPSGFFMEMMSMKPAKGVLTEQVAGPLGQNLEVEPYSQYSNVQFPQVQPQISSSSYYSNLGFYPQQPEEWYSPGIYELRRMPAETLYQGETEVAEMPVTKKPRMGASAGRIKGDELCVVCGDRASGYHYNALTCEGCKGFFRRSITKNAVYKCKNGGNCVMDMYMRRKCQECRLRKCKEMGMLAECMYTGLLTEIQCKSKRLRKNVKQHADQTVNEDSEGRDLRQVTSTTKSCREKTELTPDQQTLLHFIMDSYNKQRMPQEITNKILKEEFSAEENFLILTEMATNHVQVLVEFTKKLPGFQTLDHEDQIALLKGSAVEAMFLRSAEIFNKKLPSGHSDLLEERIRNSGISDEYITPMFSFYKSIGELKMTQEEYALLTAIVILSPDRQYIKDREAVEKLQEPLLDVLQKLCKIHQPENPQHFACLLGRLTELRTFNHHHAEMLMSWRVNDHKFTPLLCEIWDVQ

The target in assay [11] is Hepatocyte nuclear factor 4-alpha (Homo sapiens) (UniProt P41235). In words: ATG_HNF4a_TRANS: Attagene TRANS-FACTORIAL HepG2 Assay for human Hepatocyte Nuclear Factor 4 alpha (HNF4a) (AID 2282982). Particulars: HepG2 HNF4a transactivation reporter, mRNA readout. The method, boiled down:
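Cells used were human HepG2, transiently carrying GAL4-UAS reporter units read out against exogenous NR-GAL4 chimeras. Reporter transcript levels after 24 h dosing were quantified by fluorescent RT-PCR and capillary electrophoresis.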

Assay [12] is described as follows: ATG_M_06_TRANS: Attagene TRANS-FACTORIAL HepG2 Assay for M06 Transcription Factor (Internal Marker) (AID 2282983). Particulars: HepG2 Attagene TRANS M06 internal marker reporter. The method, boiled down:
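After a 24 h chemical treatment of transfected HepG2, RNA underwent DNase I treatment, reverse transcription and reporter-specific PCR; labelled, HpaI-digested products were sized by capillary electrophoresis. Signal increase relative to DMSO defined activity.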

Assay [13] can be described thus: ATG_M_32_TRANS: Attagene TRANS-FACTORIAL HepG2 Assay for M32 Transcription Factor (Internal Marker) (AID 2282984).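 Further: transcript level of a background control reporter unit measured by RT-PCR and capillary electrophoresis.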 The following applies: HepG2 Attagene TRANS M32 internal marker reporter. The method, boiled down:
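Human hepatoma HepG2, transient MRTU transfection, 24 h treatment. RNA → RT-PCR → fluorescent primer extension → HpaI digest (2 h, 37 C) → CE. Positive-direction fit vs DMSO.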

In assay [14] the target is Nuclear receptor subfamily 4 group A member 2 (Homo sapiens) (UniProt P43354). In words: ATG_NURR1_TRANS: Attagene TRANS-FACTORIAL HepG2 Assay for human Nuclear Receptor Related Protein 1 (NURR1) (AID 2282985). Particulars: HepG2 Attagene TRANS reporter, mRNA readout. The method, boiled down: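 After 24 h chemical dosing, total RNA from transiently transfected HepG2 cells was reverse-transcribed and reporter cDNA PCR-amplified, FAM-labelled and analysed by capillary electrophoresis. Activity fitted in positive direction, DMSO as negative control.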
Sequence of Nuclear receptor subfamily 4 group A member 2 (Homo sapiens) (P43354 whole entry, looked up): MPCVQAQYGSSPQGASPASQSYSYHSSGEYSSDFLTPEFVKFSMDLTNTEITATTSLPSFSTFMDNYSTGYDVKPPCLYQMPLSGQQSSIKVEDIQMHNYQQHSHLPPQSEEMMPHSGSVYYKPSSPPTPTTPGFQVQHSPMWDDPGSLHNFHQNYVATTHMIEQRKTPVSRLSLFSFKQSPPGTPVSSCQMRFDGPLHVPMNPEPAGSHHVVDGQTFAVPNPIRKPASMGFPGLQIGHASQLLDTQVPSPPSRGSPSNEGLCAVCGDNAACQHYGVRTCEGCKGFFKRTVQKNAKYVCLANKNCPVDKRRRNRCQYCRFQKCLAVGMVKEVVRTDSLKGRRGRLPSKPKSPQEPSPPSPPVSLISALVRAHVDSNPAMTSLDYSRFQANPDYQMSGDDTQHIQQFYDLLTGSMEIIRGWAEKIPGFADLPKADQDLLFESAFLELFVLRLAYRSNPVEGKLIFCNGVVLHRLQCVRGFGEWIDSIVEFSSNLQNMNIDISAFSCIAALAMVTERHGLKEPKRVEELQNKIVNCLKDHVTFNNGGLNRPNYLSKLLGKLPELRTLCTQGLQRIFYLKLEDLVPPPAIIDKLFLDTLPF

Assay [15] deals with Transcriptional activator Myb (Homo sapiens) (UniProt P10242). In words: ATG_Myb_CIS: Attagene CIS-FACTORIAL HepG2 Assay for human Myeloblastosis (Myb) Proto-Oncogene Transcription Factor (AID 2282986; active means hit-call score of the fitted dose curve at least 0.9, where 1 is the maximum; inactive means score below 0.9). Particulars: HepG2 Attagene CIS-FACTORIAL Myb reporter transcription; actives raise or lower the signal. The method, boiled down:
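Steps: transfect HepG2 with cis-regulated reporter units; dose with chemical for 24 h; isolate RNA, reverse-transcribe, PCR-amplify and FAM-label reporter sequences; digest with HpaI; resolve by capillary electrophoresis. Activity fitted in both directions relative to DMSO.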

In assay [16] the target is Nuclear respiratory factor 1 (Homo sapiens) (UniProt Q16656). Put plainly: ATG_NRF1_CIS: Attagene CIS-FACTORIAL HepG2 Assay for human Nuclear Respiratory Factor 1 (NRF1) Orphan Gene (AID 2282987; active means hit-call score of the fitted dose curve at least 0.9, where 1 is the maximum; inactive means score below 0.9). Particulars: HepG2 NRF1 cis-element reporter, Attagene multiplex; actives raise or lower the signal. The method, boiled down:
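Fluorescence intensity of labelled reporter cDNA fragments, resolved by capillary electrophoresis, served as readout for NRF1 cis-element activity. Transiently transfected HepG2 cells were dosed for 24 hours; activity in either direction was fitted against DMSO negative control.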

Assay [17] is described as follows: ATG_NFI_CIS: Attagene CIS-FACTORIAL HepG2 Assay for human Nuclear Factor I (NFI) (AID 2282989; active means hit-call score of the fitted dose curve at least 0.9, where 1 is the maximum; inactive means score below 0.9). The following applies: HepG2 cis-regulatory reporter, NFI response element transcription; actives raise or lower the signal. In a few lines:
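After transient transfection of HepG2 with cis-promoter reporter constructs and 24 h dosing, RNA is reverse-transcribed, amplified, 6-FAM end-labelled and HpaI-digested before capillary analysis. Bidirectional curve fitting against DMSO.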

The target in assay [18] is Oxysterols receptor LXR-alpha (Homo sapiens) (UniProt Q13133). Put plainly: ATG_LXRa_TRANS: Attagene TRANS-FACTORIAL HepG2 Assay for human Liver X Receptor alpha (LXRa) (AID 2282980). Particulars: HepG2 Attagene TRANS reporter, LXRa transactivation. The method, boiled down:
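Read-out: reporter transcript levels by RT-PCR plus capillary electrophoresis, fluorescence intensity. Transiently transfected HepG2, exogenous NR-GAL4 chimera, GAL4-UAS reporters; 24 h compound exposure. Activity = increase over DMSO negative control.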

Assay [19] concerns the target Oxysterols receptor LXR-beta (Homo sapiens) (UniProt P55055). Put plainly: ATG_LXRb_TRANS: Attagene TRANS-FACTORIAL HepG2 Assay for human Liver X Receptor beta (LXRb) (AID 2282981). The following applies: HepG2 Attagene TRANS GAL4-LXRb reporter, mRNA. The method, boiled down: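 In this TRANS format, exogenous chimeric NR-Gal4 protein activity, not endogenous factors, drives reporter expression in transfected human HepG2 cells. Exposure lasted 24 h; reporter mRNA was read by fluorescent capillary electrophoresis.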

Sequence of Estrogen-related receptor gamma (Homo sapiens) (P62508 whole entry, looked up, the tested form may be a part): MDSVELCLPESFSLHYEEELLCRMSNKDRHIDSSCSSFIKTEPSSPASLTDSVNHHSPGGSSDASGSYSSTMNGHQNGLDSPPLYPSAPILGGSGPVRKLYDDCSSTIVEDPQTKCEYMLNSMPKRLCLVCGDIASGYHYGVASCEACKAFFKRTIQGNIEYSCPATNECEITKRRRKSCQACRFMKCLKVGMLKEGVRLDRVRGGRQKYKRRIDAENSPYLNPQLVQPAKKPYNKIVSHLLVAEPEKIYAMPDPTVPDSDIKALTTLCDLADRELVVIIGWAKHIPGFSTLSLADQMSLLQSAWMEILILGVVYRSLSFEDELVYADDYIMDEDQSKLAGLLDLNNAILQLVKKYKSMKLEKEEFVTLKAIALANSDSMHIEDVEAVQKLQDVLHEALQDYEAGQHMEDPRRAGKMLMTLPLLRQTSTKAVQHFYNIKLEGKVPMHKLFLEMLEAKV
Sequence of Estrogen receptor (Homo sapiens) (P03372 whole entry, looked up, the tested form may be a part): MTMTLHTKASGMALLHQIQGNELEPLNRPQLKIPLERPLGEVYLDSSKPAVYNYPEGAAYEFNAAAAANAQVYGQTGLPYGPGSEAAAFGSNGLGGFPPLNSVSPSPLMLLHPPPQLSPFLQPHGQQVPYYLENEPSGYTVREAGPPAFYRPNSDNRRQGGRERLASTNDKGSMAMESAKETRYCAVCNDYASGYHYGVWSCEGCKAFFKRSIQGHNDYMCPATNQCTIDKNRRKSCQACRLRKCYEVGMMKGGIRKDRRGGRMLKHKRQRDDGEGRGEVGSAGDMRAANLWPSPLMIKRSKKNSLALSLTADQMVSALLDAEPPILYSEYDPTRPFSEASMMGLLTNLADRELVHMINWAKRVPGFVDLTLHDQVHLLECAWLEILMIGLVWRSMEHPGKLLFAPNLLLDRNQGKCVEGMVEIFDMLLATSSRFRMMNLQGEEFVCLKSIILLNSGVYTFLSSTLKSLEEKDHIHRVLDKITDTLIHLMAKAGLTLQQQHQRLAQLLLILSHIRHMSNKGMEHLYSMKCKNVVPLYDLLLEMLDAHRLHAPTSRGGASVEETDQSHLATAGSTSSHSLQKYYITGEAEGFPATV
Sequence of Oxysterols receptor LXR-beta (Homo sapiens) (P55055 whole entry, looked up, the tested form may be a part): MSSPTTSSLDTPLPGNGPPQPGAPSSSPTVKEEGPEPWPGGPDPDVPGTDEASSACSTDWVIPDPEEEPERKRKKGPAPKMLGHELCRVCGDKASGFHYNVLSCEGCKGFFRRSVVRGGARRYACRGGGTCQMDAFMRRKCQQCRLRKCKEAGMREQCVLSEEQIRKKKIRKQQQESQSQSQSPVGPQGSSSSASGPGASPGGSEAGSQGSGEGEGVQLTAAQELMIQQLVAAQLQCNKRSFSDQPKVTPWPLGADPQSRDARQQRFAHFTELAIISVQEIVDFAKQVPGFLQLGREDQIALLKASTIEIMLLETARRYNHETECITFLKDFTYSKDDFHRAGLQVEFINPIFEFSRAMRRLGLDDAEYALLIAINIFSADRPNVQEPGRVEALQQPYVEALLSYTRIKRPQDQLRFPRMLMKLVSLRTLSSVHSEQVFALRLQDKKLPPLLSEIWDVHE
Sequence of Transcriptional activator Myb (Homo sapiens) (P10242 whole entry, looked up): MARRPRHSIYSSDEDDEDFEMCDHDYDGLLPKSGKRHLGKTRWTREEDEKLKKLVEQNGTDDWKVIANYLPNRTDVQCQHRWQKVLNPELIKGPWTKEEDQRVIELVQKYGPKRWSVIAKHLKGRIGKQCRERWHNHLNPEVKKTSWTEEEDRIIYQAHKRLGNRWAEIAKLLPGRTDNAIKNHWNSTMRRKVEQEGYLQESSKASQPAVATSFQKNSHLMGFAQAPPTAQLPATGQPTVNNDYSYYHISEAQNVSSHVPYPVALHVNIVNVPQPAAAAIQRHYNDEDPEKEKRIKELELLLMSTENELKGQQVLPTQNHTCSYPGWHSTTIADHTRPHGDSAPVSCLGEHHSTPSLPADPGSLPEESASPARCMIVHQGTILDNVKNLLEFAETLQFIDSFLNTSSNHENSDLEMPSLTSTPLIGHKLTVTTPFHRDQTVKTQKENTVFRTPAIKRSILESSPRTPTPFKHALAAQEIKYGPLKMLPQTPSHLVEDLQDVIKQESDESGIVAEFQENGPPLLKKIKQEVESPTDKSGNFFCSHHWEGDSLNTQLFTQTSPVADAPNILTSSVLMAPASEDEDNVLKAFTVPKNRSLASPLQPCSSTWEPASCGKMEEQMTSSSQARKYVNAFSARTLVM
Sequence of X-box-binding protein 1 (Homo sapiens) (P17861 whole entry, looked up, the tested form may be a part): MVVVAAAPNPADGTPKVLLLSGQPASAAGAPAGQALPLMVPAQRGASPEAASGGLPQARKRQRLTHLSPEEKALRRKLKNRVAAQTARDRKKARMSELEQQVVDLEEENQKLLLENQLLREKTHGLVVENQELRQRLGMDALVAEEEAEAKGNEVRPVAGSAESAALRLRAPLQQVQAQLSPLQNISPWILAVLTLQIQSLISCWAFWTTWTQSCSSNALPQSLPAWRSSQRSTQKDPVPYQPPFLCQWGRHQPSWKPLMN
Sequence of Oxysterols receptor LXR-alpha (Homo sapiens) (Q13133 whole entry, looked up, the tested form may be a part): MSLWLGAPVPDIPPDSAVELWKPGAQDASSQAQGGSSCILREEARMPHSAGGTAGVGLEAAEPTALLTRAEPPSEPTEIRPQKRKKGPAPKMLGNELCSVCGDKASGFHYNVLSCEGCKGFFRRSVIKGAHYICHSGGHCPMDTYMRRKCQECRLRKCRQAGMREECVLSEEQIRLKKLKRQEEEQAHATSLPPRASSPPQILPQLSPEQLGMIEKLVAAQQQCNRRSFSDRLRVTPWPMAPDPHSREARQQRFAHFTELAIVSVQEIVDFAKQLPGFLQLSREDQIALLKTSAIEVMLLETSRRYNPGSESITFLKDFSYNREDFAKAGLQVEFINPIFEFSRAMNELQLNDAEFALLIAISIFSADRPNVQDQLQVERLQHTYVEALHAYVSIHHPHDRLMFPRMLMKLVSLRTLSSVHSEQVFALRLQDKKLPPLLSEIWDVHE
Sequence of Hepatocyte nuclear factor 4-alpha (Homo sapiens) (P41235 whole entry, looked up, the tested form may be a part): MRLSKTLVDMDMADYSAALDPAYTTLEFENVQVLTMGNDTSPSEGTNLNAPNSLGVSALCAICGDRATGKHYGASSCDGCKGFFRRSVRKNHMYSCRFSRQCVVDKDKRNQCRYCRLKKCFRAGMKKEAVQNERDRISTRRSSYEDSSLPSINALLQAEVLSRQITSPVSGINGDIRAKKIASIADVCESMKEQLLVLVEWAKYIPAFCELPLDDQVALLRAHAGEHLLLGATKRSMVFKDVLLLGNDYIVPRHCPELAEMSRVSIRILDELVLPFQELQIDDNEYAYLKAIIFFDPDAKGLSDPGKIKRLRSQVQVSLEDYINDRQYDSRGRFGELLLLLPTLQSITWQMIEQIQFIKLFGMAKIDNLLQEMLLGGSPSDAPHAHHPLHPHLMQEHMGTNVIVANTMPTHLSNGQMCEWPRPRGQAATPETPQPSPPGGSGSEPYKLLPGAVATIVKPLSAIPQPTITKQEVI

Regarding `C[C@]12CC[C@@H]3c4ccc(O)cc4C[C@@H](CCCCCCCCCS(=O)CCCC(F)(F)C(F)(F)F)[C@H]3[C@@H]1CC[C@@H]2O` (some centres not stated), the compound was classed as inactive in assay [1], in assay [2], in [3], in [4], in assay [5] and in assay [6]. Besides, the result in assay [7], in assay [8], in [9], in assay [10], in assay [11] and in assay [12] was inactive. The compound was classed as inactive in assay [13], in assay [14], in assay [15], in [16] and in assay [17]. Further, the AC50 in assay [2] was 1 µM (active) and 1.5 µM (active).
On to `OB(O)O`, for which the outcome in assay [1], in assay [2], in [3], in [4], in assay [5] and in [6] was inactive. Further, the outcome in [8], in [9], in assay [10], in assay [18], in assay [19] and in assay [11] was inactive. In addition, the compound was classed as inactive in [13], in assay [14], in [15], in assay [16] and in [17].
Regarding `CCN(Cc1c(F)cccc1Cl)c1c([N+](=O)[O-])cc(C(F)(F)F)cc1[N+](=O)[O-]`, the compound was called inactive in assay [1], in assay [4], in assay [5], in assay [6], in assay [7] and in assay [8]. The outcome in assay [11], in assay [13], in assay [14], in assay [15], in assay [16] and in assay [17] was inactive. Further, the AC50 is 1.87 µM (active) in [2] and 3.08 µM (active) in assay [3].
In the case of `Cc1nn(C)c(Oc2ccccc2)c1C=NOCc1ccc(C(=O)OC(C)(C)C)cc1`, the AC50 is 3150 nM (active) in assay [1]; 0.698 µM (active) in assay [2]; 38.6 nM (active) in [5]; 1880 nM (active) in assay [19]; 42.4 nM (active) in [17]. The compound was classed as inactive in [3], in [4], in assay [6], in assay [8], in assay [11] and in [13]. The compound was classed as inactive in [14], in assay [15] and in [16].
Turning to `CCN(CC)C(=O)c1cccc(C)c1`, the result in [1], in assay [2], in assay [3], in assay [4], in [5] and in [6] was inactive. In addition, the result in assay [7], in assay [8], in [9], in assay [10], in assay [19] and in assay [11] was inactive. Also, the compound was classed as inactive in assay [12], in assay [13], in assay [15], in assay [16] and in assay [17].
Consider `O=C(c1ccc(O)cc1O)c1ccc(O)cc1O`, for which the compound was called inactive in assay [1], in assay [2], in assay [5], in [6], in [9] and in assay [10]. The call in assay [18], in [19], in [11], in [12], in [13] and in [14] was inactive. Also, the compound was classed as inactive in assay [15], in assay [16] and in assay [17]. Further, the AC50 in assay [3] was 827 nM (active) [middle of 4 runs]; in [16] it was 46500 nM (active).
